Laboratory results from PubChem BioAssay AID362 (NMMLSC, 2006).
In all, about 4,300 compounds went through this assay and about 60 (1%) were called active.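 Rule for the calls: active = inhibition of labelled peptide binding to the formyl peptide receptor of at least 65%; inactive = the rest.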 The entries come from a sample that favours actives as a whole.

Each compound was assayed against fMet-Leu-Phe receptor (Homo sapiens) (UniProt P21462) (assay: small-molecule ligands of human FPR – U937-FPR cells, fMLFK-FITC, flow cytometry, primary screen (AID 362;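 for inhibition: plate controls were buffer control wells for no effect and unlabeled fMLFF blocking peptide for full effect; higher means less cell fluorescence so more probe displaced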)). Settings: fMLFK-FITC displacement; active compounds read high, concentration not given here.
fMet-Leu-Phe receptor (Homo sapiens), sequence (P21462 whole entry, looked up): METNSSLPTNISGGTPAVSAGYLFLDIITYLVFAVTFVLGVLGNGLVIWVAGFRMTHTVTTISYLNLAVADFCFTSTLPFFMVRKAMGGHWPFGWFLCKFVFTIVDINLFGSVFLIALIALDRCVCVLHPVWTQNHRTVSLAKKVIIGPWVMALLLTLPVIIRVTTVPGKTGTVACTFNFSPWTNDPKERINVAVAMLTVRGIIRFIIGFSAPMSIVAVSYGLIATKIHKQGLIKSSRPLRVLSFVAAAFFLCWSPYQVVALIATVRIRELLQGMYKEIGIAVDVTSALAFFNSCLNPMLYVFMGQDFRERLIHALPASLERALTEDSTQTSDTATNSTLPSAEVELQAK

inhibition, active:
COc1cc(C2C(C(=O)OC3CCCCCC3)=C(C)NC3=C2C(=O)CCC3)cc([N+](=O)[O-])c1O (stereo not drawn) 69.7%, CC(C)(C)c1cc(NS(=O)(=O)c2ccc([N+](=O)[O-])cc2)cc(C(C)(C)C)c1O 68%, CCOc1cc(C(C2=C(O)CC(C)(C)CC2=O)C2=C(O)CC(C)(C)CC2=O)ccc1OC(=O)c1cccc(OC)c1 80.2%, CCOC(=O)c1ccc(-c2c(C(F)(F)F)oc3cc(O)c(CC)cc3c2=O)o1 79.1%, COc1ccccc1-c1c(C(F)(F)F)oc2cc(OC(=O)C(C)C)ccc2c1=O 92%, CCN(C(=O)c1cccc(F)c1)c1ccc(C(O)(C(=O)OC)C(F)(F)F)cc1 (stereo not drawn) 85.1%, CCC(C)(C)C1CCc2c(sc(NC(=O)C3CCCCC3C(=O)O)c2C(=O)OC)C1 (stereo not drawn) 80.5%, COC(=O)c1c(-c2ccc(F)cc2)csc1NC(=O)C1CCCCC1C(=O)O (stereo not drawn) 72.4%, CC(C)C(C(=O)O)N1C(=O)/C(=C2/C(=O)N(C)c3ccccc32)SC1=S (stereo not drawn) 94.4%

inhibition, inactive:
O=S(=O)(NC1CCCC1)c1cccc2nsnc12, CCOC(=O)C1CCC(CN(Cc2ccccc2C)S(=O)(=O)c2cccc(C(F)(F)F)c2)CC1 (stereo not drawn), COc1cc2c(C(=O)N(C)c3cccc(C(F)(F)F)c3)cn(CC(C)C)c(=O)c2cc1OC, COc1ccc(N2C(=O)C3C4C=CC(C4)C3C2=O)cc1OC (stereo not drawn), CC(=O)N1CCCc2cc(S(=O)(=O)NC(C(=O)NCc3cccs3)C(C)C)ccc21 (stereo not drawn), CC1=C(C)CS(=Nc2ccccc2[N+](=O)[O-])N(S(=O)(=O)c2ccccc2)C1 (stereo not drawn), CCOC(=O)c1c(NC(=O)C2C3CCC(C3)C2C(=O)O)sc(C)c1-c1ccc(C(C)(C)C)cc1 (stereo not drawn) 63.6%, CC1=CC(C)C2(COC(=O)Nc3ccccc3)COC(c3cccnc3)C1C2C (stereo not drawn), CCCN(CCC)CCNC(=O)c1cn(CC(C)C)c(=O)c2cc(OC)c(OC)cc12, COc1ccc(C(=O)NCC2(c3ccc(OC)c(OC)c3)CCCC2)cc1, CCOc1cc(C2C(C(=O)OC3CCCCCC3)=C(C)NC3=C2C(=O)CC(C)(C)C3)cc([N+](=O)[O-])c1O (stereo not drawn) 40.2%, CCOc1ccccc1C(=O)NC1(C(F)(F)F)C(=O)Nc2c1c(=O)[nH]c(=O)n2-c1ccccc1 (stereo not drawn) 63.1%, CCOC(=O)CSc1nc2ccccc2c(=O)n1CC1CCC(C(=O)NCCc2ccccc2)CC1 (stereo not drawn), COC(=O)CC/C(O)=C1\C(=O)CC(C)(C)CC1=NCCc1ccc(OC)c(OC)c1 3.2%, CC1CC(C)CN(C(=O)c2cn(C3CCCC3)c(=O)c3c2c2ccccc2n3C)C1 (stereo not drawn), CC1(C)CC(=O)C2=C(C1)Nc1[nH]n(-c3ccccc3)c(=O)c1C2c1ccccc1F (stereo not drawn) 55.8%, CCOC(=O)c1c(NC(=O)C2CCCCC2C(=O)O)sc(C)c1-c1ccc(F)cc1 (stereo not drawn) 57.3%, CN(C)c1ccc(C(c2cc(C(C)(C)C)c(O)c(C(C)(C)C)c2)N2CCOCC2)cc1 (stereo not drawn) 29.2%, COc1ccccc1C1Nc2c(C(=O)O)cccc2C2C3CCC(C3)C12 (stereo not drawn) 20.9%, O=C(NCCCN1CCC(Cc2ccccc2)CC1)C1CCC(CNS(=O)(=O)c2ccccc2)CC1 (stereo not drawn), CCOc1ccc(C2C(C(=O)OC(C)C)=C(C)NC3=C2C(=O)C(C(=O)OC)C(C)C3)cc1 (stereo not drawn) 13.6%, CCSCCOC(=O)C1=C(C)NC2=C(C(=O)C(C(=O)OC)C(C)C2)C1c1cccc(F)c1 (stereo not drawn) 5.8%, CCOc1ccc2c(c1)C(C)=CC(C)(C)N2C(=O)C(C)N1C(=O)c2ccccc2C1=O (stereo not drawn), COCCOC(=O)C1=C(C)NC2=C(C(=O)C(C(=O)OC)C(C)C2)C1c1cccc(O)c1 (stereo not drawn) 4.6%, COc1ccc(OC)c(NC(=O)C(C(C)C)N2C(=O)c3ccccc3C2=O)c1 (stereo not drawn) 27.7%, CCOC(=O)c1c(-c2ccc(F)cc2)csc1NC(=O)C1CCCCC1C(=O)O (stereo not drawn) 35.1%, CC1(C)CC(=O)C2=C(C1)Nc1[nH]n(-c3ccccc3)c(=O)c1C2c1cccs1 (stereo not drawn) 50.9%, CCOC(=O)c1c(NC(=O)C2CCCCC2C(=O)O)sc(C)c1-c1ccc(C(C)(C)C)cc1 (stereo not drawn) 29.4%, CCOC(=O)C1CCN(C(=O)c2cn(CC(C)C)c(=O)c3cc(OC)c(OC)cc23)CC1 11.2%, CCCc1ccc(Oc2c(C(F)(F)F)oc3cc(OC(C)=O)ccc3c2=O)cc1 46.4%, CCc1cc2c(=O)c(Oc3ccccc3)c(C(F)(F)F)oc2cc1OC, CCN(CC)CC(=O)N1CCCc2c1c(=O)oc1ccc(OC(C)=O)cc21, COc1cc(C2C(C(=O)OC3CCCCCC3)=C(C)NC3=C2C(=O)CC(C)(C)C3)cc([N+](=O)[O-])c1O (stereo not drawn) 59.7%, CC(C)c1ccc(C2C3=C(CC(C)(C)CC3=O)Nc3[nH]n(-c4ccccc4)c(=O)c32)cc1 (stereo not drawn) 57%, CCCOCCOC(=O)C1=C(C)NC2=C(C(=O)C(C(=O)OC)C(C)C2)C1c1cccc(OC)c1 (stereo not drawn) 37.6%, CCCCCCc1cc2c3c(c(=O)oc2cc1OCC(=O)O)CCCC3 47.7%, CC(=O)c1ccc(N2CCN(C(=O)c3cn(CC(C)C)c(=O)c4c3c3ccccc3n4C)CC2)cc1 2.2%, CCOC(=O)c1c(NC(=O)C2CCCCC2C(=O)O)sc2c1CCC(C(C)(C)CC)C2 (stereo not drawn) 21%, CN1C(=O)NC(c2cccc([N+](=O)[O-])c2)C2=C1CC(C)(C)CC2=O (stereo not drawn), CC1(C)CC(=O)C2=C(C1)OC(N)=C(C#N)C2(C)C, COC(=O)c1c(-c2ccc(C)c(C)c2)csc1NC(=O)C1CCCCC1C(=O)O (stereo not drawn) 22.4%, CCOc1ccc(CCNC(=O)c2cn(CC(C)C)c(=O)c3cc(OC)c(OC)cc23)cc1OCC, CCC(C)C(Nc1ncnc2sc3c(c12)CCC3)C(=O)O (stereo not drawn) 0.8%, CC1(C)CC(=O)C2=C(C1)Nc1ncnn1C2c1ccc(OCc2ccccc2)cc1 (stereo not drawn) 7.5%
